Reference: PubChem BioAssay AID651951 (The Scripps Research Institute Molecular Screening Center, 2012)
In all, about 2,400 compounds went through this assay and about 1,100 (46%) were called active. So high a share suggests a set chosen from earlier hits. Only a sample is shown. Unmarked numbers belong to inactive results.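 The calls were made as follows: active = inhibition above the run cutoff, the mean inhibition of all test compounds plus 3 SD (cut at about 49% in these data); inactive = the rest.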

What follows are compounds tested against Trace amine-associated receptor 1 (Homo sapiens) (UniProt Q96RJ0) (assay: TAAR1 desensitization by agonist hits, confirmation, counter-screen for TAAR1 agonist project, cell-based, fluorescence, tachyphylaxis (AID 651951;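 also: beta-PEA stimulus applied at its EC80; loss of beta-PEA calcium signal after compound pretreatment read as receptor desensitization; 0% = DMSO with beta-PEA at EC80 and 100% = DMSO alone without agonist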)). Details: CHO RD-HGA16 hTAAR1, Fluo-8 calcium, beta-PEA response inhibition; at 3 µM; stronger effect = higher value.
Sequence of Trace amine-associated receptor 1 (Homo sapiens) (Q96RJ0 whole entry, looked up): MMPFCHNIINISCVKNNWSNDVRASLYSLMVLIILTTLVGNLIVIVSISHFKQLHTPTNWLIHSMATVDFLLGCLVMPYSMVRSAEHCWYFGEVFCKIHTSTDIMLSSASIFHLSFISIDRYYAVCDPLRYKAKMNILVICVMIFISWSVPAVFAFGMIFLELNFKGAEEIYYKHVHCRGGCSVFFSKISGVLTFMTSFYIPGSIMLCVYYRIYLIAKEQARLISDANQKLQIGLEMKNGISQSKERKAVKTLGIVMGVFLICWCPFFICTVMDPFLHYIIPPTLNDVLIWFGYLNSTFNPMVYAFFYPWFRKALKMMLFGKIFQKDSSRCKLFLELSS
With CCC(=NCCc1ccccc1)c1c(O)n(C2CCCCC2)c(=O)[nH]c1=O the inhibition was 55.8% (active). For Cc1cccc(N2C(=O)NC(=O)/C(=C\c3cnn(-c4ccccc4)c3)C2=O)c1, the inhibition was 54.4% (active). COc1ccc(Br)cc1CNCCc1cccc(Cl)c1 showed an inhibition of 40%. With O=C1NC(=O)N(Cc2ccco2)C(=O)/C1=C\c1ccc(-c2ccc(F)cc2)o1 the inhibition was 42.5%. With CCCCC(=O)N/N=C/c1c(O)n(CC)c(=S)n(CC)c1=O the inhibition was 88% (active). CC(Cc1ccccc1)NC=O (centres undefined) was tested, and the inhibition was 78.2% (active). With c1ccc(CCNC2CCCCCC2)cc1 the inhibition was 91% (active). In the case of NCC(O)c1ccc(O)cc1 (centres undefined), the inhibition is reported as 53.1% (active). In the case of Clc1ccc2nc3c(c(-c4ccccc4)c2c1)CNCC3, the inhibition is reported as 39.3%.
